Assay outcomes (PubChem)
An excerpt weighted towards active compounds, which were near 2.9% of everything screened.
PTAP TSG101 blk: qHTS Assay for Iinhibitors of HIV-1 Budding by Blocking the Interaction of PTAP/TSG101. Tumor susceptibility gene 101 protein (Homo sapiens), Q99816. Fluorescence polarization, FITC-PTAP peptide / Tsg101 binding. Potency, µM (doses to about 115 µM), without a hit: at the highest dose activity change, negative = inhibition, actives largely listed as inhibitors. 340,000 tested, under 10 active. AID 493005, 2010; active = well fitted inhibition curve with a large enough effect in the main read-out, with a control signal flat, not every such curve was filed as active; inconclusive = small, poorly fitted or top-dose-only effect, or effect the other way, or a change in a side signal; inactive = no such curve, though single readings can be large or run the other way; note: potency is the fitted concentration of half-maximal effect; % of control where 0% means no effect
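Steps: Tsg101 binding domain dispensed (10 uM final), compounds pinned in DMSO, FITC-labeled PTAP-motif peptide added (50 nM final); after 20 min binding at room temperature, polarization measured.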
Rango complex inh: qHTS Assay for Inhibitors of Rango (Ran-regulated importin-beta cargo) - Importin beta complex formation; Importin subunit beta-1 (Homo sapiens), Q14974; Rango CFP/YFP FRET sensor + importin beta, 45 min; Potency, µM (doses to about 92.2 µM), inactives show top-dose inhibition of complex formation; 340,000 compounds, 0.031% hits;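 note: potency is the fitted concentration of half-maximal effect; 0% = DMSO wells and 100% = buffer wells lacking importin beta; nearly all actives have a fitted effect of over 15% in size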
Target sequence (Q14974 whole entry, looked up): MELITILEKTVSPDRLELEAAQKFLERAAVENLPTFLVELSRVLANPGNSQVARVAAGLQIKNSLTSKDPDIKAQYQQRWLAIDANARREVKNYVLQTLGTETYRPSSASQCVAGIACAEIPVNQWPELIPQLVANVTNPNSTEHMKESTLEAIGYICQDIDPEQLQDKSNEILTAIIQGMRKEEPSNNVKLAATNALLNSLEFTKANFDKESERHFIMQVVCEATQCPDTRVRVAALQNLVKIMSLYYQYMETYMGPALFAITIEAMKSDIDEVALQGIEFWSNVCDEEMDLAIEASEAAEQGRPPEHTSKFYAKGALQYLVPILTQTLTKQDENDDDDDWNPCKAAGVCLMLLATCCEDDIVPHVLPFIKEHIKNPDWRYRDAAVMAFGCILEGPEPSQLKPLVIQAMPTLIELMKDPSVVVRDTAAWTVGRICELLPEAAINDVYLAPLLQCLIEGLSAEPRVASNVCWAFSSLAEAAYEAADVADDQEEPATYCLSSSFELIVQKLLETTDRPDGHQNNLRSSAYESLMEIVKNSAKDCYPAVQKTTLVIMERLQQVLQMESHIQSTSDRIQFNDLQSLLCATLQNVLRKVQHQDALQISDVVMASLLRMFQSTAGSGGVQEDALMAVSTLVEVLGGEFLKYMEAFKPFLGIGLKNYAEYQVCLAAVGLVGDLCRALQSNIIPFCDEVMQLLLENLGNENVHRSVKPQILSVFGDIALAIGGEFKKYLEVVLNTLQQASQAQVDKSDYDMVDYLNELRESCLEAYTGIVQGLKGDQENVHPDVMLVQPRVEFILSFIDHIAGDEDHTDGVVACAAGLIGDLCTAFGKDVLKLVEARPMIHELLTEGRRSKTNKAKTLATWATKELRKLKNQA
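FRET biosensor (snurportin 1 IBB flanked by EYFP and cerulean), 50 nM, with compound 5 min, then 0.125 microM importin beta in PBS, 1 mM DTT, 0.02% Tween-20, 0.1% BSA. CFP/YFP ratio read after 45 min at room temperature; pre-read flags interference.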
Rango release inh: qHTS Assay for Inhibitors of RanGTP induced Rango (Ran-regulated importin-beta cargo) - Importin beta complex dissociation; 340,000 compounds, 0.071% hits; Biochemical FRET Rango-importin beta, RanGTP-induced dissociation; Snurportin-1 (Homo sapiens) + GTP-binding nuclear protein Ran (Homo sapiens) + Importin …; Potency, µM (top dose mostly 46.1 µM), without a hit: at the top dose activity change, negative = inhibition; note: potency is the fitted concentration of half-maximal effect; % of control where 0% means no effect; nearly all actives have a fitted effect of over 45% in size
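Rango/importin beta premix (0.1/0.25 uM final), PBS + 1 mM DTT + 0.02% Tween-20 + 0.1% BSA; cpd 5 min RT; FRET pre-read; + RanGTP-RCC1 (0.6 uM Ran, 2 mM GTP, 0.2 uM RCC1); 45 min RT; FRET post-read, ex 430, em 486/530 nm.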
MmCpn inh: Inhibitors of TCP-1 ring complex (TRiC) of Methanococcus maripaludis (MmCpn): qHTS; Chaperonin Mm-Cpn (Methanococcus maripaludis); purified Mm-Cpn ATPase, ADP Transcreener TR-FRET; Potency, µM (doses to about 76.9 µM), for the others: at the top dose activity, negative = inhibition, most hits filed as inhibitors; 330,000 compounds, 0.031% hits; AID 504842, 2011; active = well fitted inhibition curve with a large enough effect; inconclusive = small, poorly fitted or top-dose-only effect; note: potency is the fitted concentration of half-maximal effect; % is set by controls: 0 for no effect and ±100 for the full control effect; nearly all actives have a fitted effect of over 80% in size
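Quantitative HTS used 25 nM Mm-CPN and 10 uM ATP in magnesium/KCl Tris buffer, pH 7.4, with 1 mM DTT. Hydrolysis ran 30 min at 37°C; ADP was read by HTRF.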
D3 ag: qHTS of D3 Dopamine Receptor Agonist: qHTS; max activation, %; AID 652048, 2013; D(3) dopamine receptor (Homo sapiens), P35462; 410,000 compounds, 0.58% hits; D3R DiscoveRx beta-arrestin cells, luminescence, 90 min; in the data active = max activation above about 30%; note: 0% is about no effect
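Agonist-mode cell screen: cells plated at 1500/well and incubated overnight at 37 °C, then exposed to library compounds for 90 min at 37 °C. Detection reagent was added for 30–60 min at room temperature, and luminescence was read.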
D3 antag: qHTS of D3 Dopamine Receptor Antagonist: qHTS; D3R cells, DiscoveRx beta-arrestin luminescence, antagonist mode; active compounds read low; max response, negative = inhibition, %; 360,000 compounds, 2.5% hits; AID 652054, 2013; in the data active = max response below about -50%; inconclusive = no clear call, values can overlap the other calls; note: % is set by controls: 0 for no effect and ±100 for the full control effect
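Cells plated overnight at 1500 cells/well, then exposed to library compounds with dopamine controls for 90 minutes at 37 degrees C. DiscoveRx reagent added for 30–60 minutes at room temperature; luminescence read, quantitative HTS format.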
* hit, by the source's call; ? = inconclusive; · = no result shown; ! = not confirmed by another sample. Unless noted, calls come from the whole dose curve.

SMILES	PTAP TSG101 blk	Rango complex inh	Rango release inh	MmCpn inh	D3 ag	D3 antag
CCn1c(CSc2nc3ccccc3s2)n[nH]c1=S	-3%	?	0%	-2%	-1	-53*
CCOC(=O)CCCNC(=O)c1cncc(Br)c1	0%	0%	-6%	1%	31*	-6
Oc1ccc(N=Nc2ccc3c(c2)OCCO3)c2cccnc12	-2%	-2%	-3%	4%	18	?
Cc1ccc(-c2c3c(=O)n(C)c(=O)n(C)c3c3n2-c2ccccc2NC3c2ccc(C)cc2O)cc1 (stereo unspecified)	·	·	·	·	47*	·
COC(Cn1c2c(c3cc(C)ccc31)CCCC2NCc1ccccc1)OC (stereo unspecified)	2%	0%	14%	-3%	-19	-76*
CN(c1ccc(Cl)cc1)S(=O)(=O)c1nnc(NC(=O)c2ccco2)s1	-1%	0%	-4%	2%	-1	-72*
CCOc1ccc(CNC(=O)c2sc3nc(C)cc(C)c3c2-n2cccc2)cc1	·	·	·	·	-6	·
CCc1ccc(-c2nc(SCC(=O)NCCOC)c(-c3ccc(C)cc3)[nH]2)cc1	·	·	·	·	-25	·
NCCOc1ccccc1Cc1ccccc1	-3%	2%	-4%	2%	-12	-64*
Cc1cc(C)c(S(=O)(=O)NCC(c2cccs2)S(=O)(=O)c2ccccc2)c(C)c1 (stereo unspecified)	·	·	·	·	-14	·
CSCCC(NS(=O)(=O)c1ccc2c(c1)oc(=O)n2C)C(=O)N1CCN(c2cc(C)ccc2C)CC1 (stereo unspecified)	·	·	·	·	-7	·
CCOc1ccccc1OCCN1CCCC1	-4%	0%	1%	1%	-9	2
COc1ccc(CCN(Cc2ccccn2)C(=S)Nc2ccccc2C)cc1OC	-2%	1%	-9%	-1%	-2	28
O=[N+]([O-])c1cccc(CN2CCN(Cc3ccco3)CC2)c1	-1%	4%	-11%	-2%	-23	-75*
CCN(CC)S(=O)(=O)c1ccc(F)c(C(=O)NCCC(C)C)c1	3%	4%	-10%	-1%	36*	13
CCN(CC)CCOC(=O)c1cc(Cl)c(N)cc1OC	0%	2%	-20%	-1%	-70	-58*
CCCCNc1c(-c2ccc(-c3ccc(OC)cc3)c(OC)c2)nc2ccccn12	·	?	?	-4%	102*	188
CC(C)CN(C(=O)c1ccc2c(c1)OCCO2)c1c(N)n(Cc2ccccc2)c(=O)[nH]c1=O	0%	-2%	-2%	0%	-1	19
CCN(C(=O)c1cc2c(=O)n(CC)c3ccccc3c2s1)c1cccc(C(F)(F)F)c1	·	·	·	·	0	·
COC(=O)c1ccccc1NC(=O)CSc1nc(C)c(Cl)c(C)c1C#N	·	·	·	·	-22	·
CO[C@@]1(NC(=O)C(C(=O)O)c2ccc(O)cc2)C(=O)N2C(C(=O)O)=C(CSc3nnnn3C)CO[C@@H]21 (stereo partly specified)	·	·	·	·	5	·
CCc1cccc(CC)c1-n1nnc2c(sc3nc(C)cc(C)c32)c1=O	·	·	·	·	-4	·
COc1ccc(CNC(=O)Cn2c(=O)c3cccn3c3cccnc32)cc1	·	·	·	·	3	·
COc1ccccc1/C=C/CN1CCN(Cc2ccc(C)o2)C(CCO)C1 (stereo unspecified)	1%	-4%	-9%	0%	-14	-77*
COc1ccc(Cl)c2sc(NC(=O)c3ccc(S(=O)(=O)N4CCOCC4)cc3)nc12	·	·	·	·	-9	·
SMILES	PTAP TSG101 blk	Rango complex inh	Rango release inh	MmCpn inh	D3 ag	D3 antag
Nc1sc2c(c1C(=O)NC1CCS(=O)(=O)C1)CCC2 (stereo unspecified)	-4%	?	?	-2%	6	-23
O=C(COc1ccc(Cl)cc1)Nc1nc(-c2ccc(S(=O)(=O)N3CCOCC3)cc2)cs1	0%	0%	-8%	45µM*	16	20
COc1ccc(NS(=O)(=O)c2cccc(C(=O)NC3CCN(Cc4ccccc4)CC3)c2)cc1	-1%	-4%	-5%	-1%	-23	-53*
COc1cccc(N2CCN(C(=O)CN3CCSc4ccc(S(=O)(=O)N(C)C)cc43)CC2)c1	·	·	·	·	-3	·
COC(=O)c1ccc(C)c(N(CCO)CCO)c1	-3%	0%	20%	0%	36*	-6
CCOC(=O)c1ccc(NC(=O)COc2cccc3c(=O)n(C)ccc23)cc1	·	·	·	·	1	·
CCN(CCCNC(=O)c1nn(C)c2c1CS(=O)(=O)c1ccccc1-2)Cc1ccccc1	-3%	?	7%	1%	-22	-56*
O=S(=O)(c1cccc(C(F)(F)F)c1)N(CCCN1CCOCC1)Cc1cccs1	-1%	-2%	0%	0%	-19	-80*!
COc1ccc(Nc2nc3ccccc3nc2NS(=O)(=O)c2cccs2)c(OC)c1	?	6%	2%	-1%	-15	-101*
CCOC(=O)C1=C(C)c2ccccc2N(S(=O)(=O)C(F)(F)F)C1C(=O)OCC (stereo unspecified)	-8%	7%	1%	0%	-1	16
CCOc1ccccc1CNC(=O)c1cnc2sc(N3CCCCCC3)nn2c1=O	·	·	·	·	7	·
COC(=O)c1c(NC(=O)c2ccc(Br)s2)sc2c1CCC2	0%	?	?	-4%	30*	30
COc1cccc(NC(=S)N(CCc2ccc(OC)c(OC)c2)Cc2ccccn2)c1	-1%	4%	0%	-1%	-19	-53*
O=C(Cc1cccc(NC(=O)C2CCCN(C(=O)c3ccccc3)C2)c1)Nc1ccc(C(=O)N2CCCCC2)cc1 (stereo unspecified)	0%	2%	-8%	·	-11	?
Clc1ccc(Cl)c(OCCCCN2CCCCC2)c1	0%	-1%	-12%	-5%	-18	-106*
Cc1ccc(OCC(=O)Nc2ccc(OCc3cc(=O)n4cccc(C)c4n3)cc2)cc1C	·	·	·	·	12	·
